Where “and” joins values, the source holds several entries; their conditions need not be identical. Identical values can stand only once. Records with an inconclusive call do not appear. A structure can be active in one record and inactive in another. Calls of active or inactive are those of the source. The calls were made as follows, unless noted: active = hit-call score of the fitted dose curve at least 0.9, where 1 is the maximum; inconclusive = response in the unintended direction; inactive = score below 0.9.
read-out: UDP glucuronosyltransferase (UGT1A6), UGT1A6 (gene 54578); assay: LTEA_HepaRG_UGT1A6: Life Technologies and Expression Analysis (LTEA) Assay for UDP glucuronosyltransferase (UGT1A6) using HepaRG (AID 2283539; active = hit-call score of the fitted dose curve at least 0.9, where 1 is the maximum; inactive = score below 0.9); conditions: mRNA level, 48 h; actives raise or lower the signal
Procedure, shortened: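 Measures mRNA change in HepaRG hepatic cells exposed 48 h to chemicals (eight-point, maximum 100 uM, 0.5% DMSO vehicle) in serum-free induction medium. Expression normalized to endogenous controls; DMSO served as negative control and baseline.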

| SMILES | outcome | AC50 |
| --- | --- | --- |
| Cc1cc(C)c(O)c(C)c1 | inactive | – |
| CCCOC(=O)c1ccc(O)cc1 | inactive | – |
| c1ccc2c(c1)ccc1ccccc12 | inactive | – |
| CC(C)(C)c1ccc(O)c(C(C)(C)C)c1 | inactive | – |
| NC(=O)N1C(=O)C(C(=O)c2cc(Cl)cs2)c2cc(F)c(Cl)cc21 (stereo not given) | – | 57 µM (active) |
| CCOC(=O)CC(O)(CC(=O)OCC)C(=O)OCC | inactive | – |

read-out: X-box binding protein 1 (XBP1), XBP1 (gene 7494); assay: LTEA_HepaRG_XBP1: Life Technologies and Expression Analysis (LTEA) Assay for X-box binding protein 1 (XBP1) using HepaRG (AID 2283540; active = hit-call score of the fitted dose curve at least 0.9, where 1 is the maximum; inactive = score below 0.9); conditions: mRNA level, 48 h; actives raise or lower the signal
Procedure, shortened: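 Eight concentrations (half-log, highest 100 uM, 0.5% DMSO) tested in duplicate on HepaRG cells over 48 h in serum-free induction medium; qRT-PCR of XBP1 normalised to ACTB, GAPDH, POLR2A.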

| SMILES | outcome |
| --- | --- |
| c1ccc2c(c1)Cc1ccccc1-2 | inactive |
| COC(=O)CCCCC(=O)OC | inactive |
| CN1CCC[C@H]1c1cccnc1 | inactive |

read-out: not listed separately; assay: LTEA_HepaRG_LDH_cytotoxicity: Cytotoxicity Assessment in the Life Technologies and Expression Analysis (LTEA) Assay (AID 2283563); conditions: not given;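 as to AC50: LDH activity released into spent culture medium as a marker of cell death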
Procedure, shortened: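 Spent-medium LDH after 48 h chemical exposure of HepaRG cells in serum-free induction medium; eight concentrations, half-log dilutions from 100 uM, duplicate wells, fitted upward relative to 0.5% DMSO.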

| SMILES | AC50 | outcome |
| --- | --- | --- |
| Cc1cc(CCN2CCN(c3nsc4ccccc34)CC2)cc2c1NC(=O)CC2(C)C | 76.8 µM (active) | – |
| c1ccc2c(c1)Cc1ccccc1-2 | – | inactive |
| COC(=O)CCCCC(=O)OC | – | inactive |
| C#C[C@]1(O)CC[C@H]2[C@@H]3CCC4=CC(=O)CC[C@@H]4[C@H]3CC[C@@]21C | – | inactive |
| COCC(C)OCC(C)O (stereo not given) | – | inactive |
| CC(=O)CC(C)(C)O | – | inactive |
| CC(C)(C)c1cc(C(C)(C)C)c(O)c(C(C)(C)C)c1 | – | inactive |
| CN1CCC[C@H]1c1cccnc1 | – | inactive |
| CC(C)(C)CC(C)(C)c1ccc(O)c(-n2nc3ccccc3n2)c1 | – | inactive |
| Nc1cccc2c(N)cccc12 | – | inactive |
| CCC(=C(c1ccc(O)cc1)c1ccc(OCCN(C)C)cc1)c1ccccc1 | 80.5 µM (active) | – |
| CC[C@H](C)[C@@H](C(=O)O)n1sc2ccccc2c1=O | – | inactive |
| OC1CCC(C2CCCCC2)CC1 (stereo not given) | – | inactive |
| O=[N+]([O-])c1ccc(O)cc1 | – | inactive |
| CCN(CC)CCNc1ccc(CNC=O)c2sc3ccc(OC)cc3c(=O)c12 | 80.1 µM (active) | – |
| O=C(OCCOCCOC(=O)c1ccccc1)c1ccccc1 | – | inactive |
| CCC(C)(C)C1CCC(O)CC1 (stereo not given) | – | inactive |
| CCCCCCCCOC(=O)CCCCCCCCC(=O)OCCCCCCCC | – | inactive |
| CC[C@H](c1ccc(O)cc1)[C@@H](CC)c1ccc(O)cc1 | 76.1 µM (active) | – |
| CCCCCCCCC(=O)O | – | inactive |
| CCCCOCCO | – | inactive |
| Cc1cc(C)c(O)c(C)c1 | – | inactive |
| CCCOC(=O)c1ccc(O)cc1 | – | inactive |
| c1ccc2c(c1)ccc1ccccc12 | – | inactive |
| CC(C)(C)c1ccc(O)c(C(C)(C)C)c1 | – | inactive |
| NC(=O)N1C(=O)C(C(=O)c2cc(Cl)cs2)c2cc(F)c(Cl)cc21 (stereo not given) | 15.8 µM (active) | – |
| CCOC(=O)CC(O)(CC(=O)OCC)C(=O)OCC | – | inactive |

test system: not listed separately; assay: ATG_XTT_Cytotoxicity: Cytotoxicity Assessment in the Attagene TRANS-FACTORIAL HepG2 Assay (AID 2283584); conditions: not given;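 as to AC50: XTT signal for cell number as viability in transfected HepG2 cells; cells exposed to compound for 24 h before reading; active means loss of viability signal versus DMSO baseline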
Procedure, shortened: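 24 h chemical exposure of reporter-transfected HepG2; XTT signal loss vs DMSO indicates cytotoxicity.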

| SMILES | outcome | AC50 |
| --- | --- | --- |
| O=C1OC2(c3ccccc31)c1cc(Br)c(O)c(Br)c1Oc1c2cc(Br)c(O)c1Br | inactive | – |
| COC(=O)CCCCC(=O)OC | inactive | – |
| C#C[C@]1(O)CC[C@H]2[C@@H]3CCC4=CC(=O)CC[C@@H]4[C@H]3CC[C@@]21C | inactive | – |
| CC(O)C(=O)O (stereo not given) | inactive | – |
| COCC(C)OCC(C)O (stereo not given) | inactive | – |
| CC(=O)CC(C)(C)O | inactive | – |
| CN1CCC[C@H]1c1cccnc1 | inactive | – |
| CC(C)(C)CC(C)(C)c1ccc(O)c(-n2nc3ccccc3n2)c1 | inactive | – |
| Nc1cccc2c(N)cccc12 | inactive | – |
| CCCCCCCCCCCCCC[N+](C)(C)C | inactive | 36.8 µM (active) |
| CCC(=C(c1ccc(O)cc1)c1ccc(OCCN(C)C)cc1)c1ccccc1 | – | 18.4 µM (active) and 34.2 µM (active) and 6.67 µM (active) |
| OC1CCC(C2CCCCC2)CC1 (stereo not given) | inactive | – |
| O=[N+]([O-])c1ccc(O)cc1 | inactive | – |
| Cc1ccc(S(=O)(=O)O)c(C)c1 | inactive | – |
| O=C(OCCOCCOC(=O)c1ccccc1)c1ccccc1 | inactive | – |
| CCC(C)(C)C1CCC(O)CC1 (stereo not given) | inactive | – |
| CCCCCCCCOC(=O)CCCCCCCCC(=O)OCCCCCCCC | inactive | – |
| CC[C@H](c1ccc(O)cc1)[C@@H](CC)c1ccc(O)cc1 | inactive | 144 µM (active) and 133 µM (active) and 164 µM (active) |
| CCCCCCCCC(=O)O | inactive | – |
| CCCCOCCO | inactive | – |
| CCCOC(=O)c1ccc(O)cc1 | inactive | – |
| c1ccc2c(c1)ccc1ccccc12 | inactive | – |
| CC(C)(C)c1ccc(O)c(C(C)(C)C)c1 | inactive | – |
| CCOC(=O)CC(O)(CC(=O)OCC)C(=O)OCC | inactive | – |

test system: not listed separately; assay: TOX21_p53_BLA_p2_viability: Viability Assessment in the Tox21 HCT-116 p53 Agonism Beta-lactamase Assay, Phase 2 (AID 2283591); conditions: not given;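 also: compound exposure lasted 16 h at 37 °C; actives lower the ATP signal meaning cytotoxicity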
Procedure, shortened: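 HCT-116 p53-bla cells (4000/well) rested 5 h at 37C, then received compounds in DMSO (217-fold dilution) for 16 h at 37C, 5% CO2. After the CCF4 read, CellTiter-Glo was added; ATP luminescence was read after 30 min at room temperature.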

| SMILES | AC50 | outcome |
| --- | --- | --- |
| Cc1cc(CCN2CCN(c3nsc4ccccc34)CC2)cc2c1NC(=O)CC2(C)C | 60.5 µM (active) | – |
| c1ccc2c(c1)Cc1ccccc1-2 | – | inactive |
| O=C1OC2(c3ccccc31)c1cc(Br)c(O)c(Br)c1Oc1c2cc(Br)c(O)c1Br | – | inactive |
| COC(=O)CCCCC(=O)OC | – | inactive |
| CC(=O)NC1(c2cccc(F)c2)CCN(CC[C@@]2(c3ccc(Cl)c(Cl)c3)CN(c3ccccc3)C(=O)CO2)CC1 | 57.1 µM (active) | – |
| CC(O)CO (stereo not given) | – | inactive |
| CC(=O)CC(C)(C)O | – | inactive |
| CC(C)(C)c1cc(C(C)(C)C)c(O)c(C(C)(C)C)c1 | – | inactive |
| CC(C)(C)CC(C)(C)c1ccc(O)c(-n2nc3ccccc3n2)c1 | – | inactive |
| Nc1cccc2c(N)cccc12 | – | inactive |
| CCCCCCCCCCCCCC[N+](C)(C)C | 49.1 µM (active) and 13.3 µM (active) and 33.7 µM (active) | – |
| OC1CCC(C2CCCCC2)CC1 (stereo not given) | – | inactive |
| O=[N+]([O-])c1ccc(O)cc1 | – | inactive |
| CCN(CC)CCNc1ccc(CNC=O)c2sc3ccc(OC)cc3c(=O)c12 | – | inactive |
| CC[C@H](c1ccc(O)cc1)[C@@H](CC)c1ccc(O)cc1 | 61.7 µM (active) | inactive |
| CCCCCCCCC(=O)O | – | inactive |
| CCCOC(=O)c1ccc(O)cc1 | – | inactive |
| c1ccc2c(c1)ccc1ccccc12 | – | inactive |
| CC(C)(C)c1ccc(O)c(C(C)(C)C)c1 | 42.4 µM (active) | inactive |
| NC(=O)N1C(=O)C(C(=O)c2cc(Cl)cs2)c2cc(F)c(Cl)cc21 (stereo not given) | – | inactive |
| CCOC(=O)CC(O)(CC(=O)OCC)C(=O)OCC | – | inactive |
